Data on eleven sequences can be found in paper PMC5700166.

Common to all, as to experiment: protein-binding microarray (PBM); PBM: ~300 nM protein, 6 mM HEPES pH 7.8, 80 mM KCl, 0.5 mM EDTA, 0.5 mM EGTA, 6% glycerol, 35 ng/ul poly-dIdC, 1% milk, 1 h, room temperature; Ap Aiptasia and Nv Nematostella (sea anemones) / Co Capsaspora / Aq Amphimedon (sponge) / Dm Drosophila / Hu human; RHD is the Rel homology domain; high values mean tight binding
Holding throughout (conditions): dsDNA, one strand shown

One assay has as its target T1, GST-Ap-NF-kB RHD (Exaiptasia pallida (Aiptasia), UniProt A0A913YAJ5 2-422).
T1 sequence: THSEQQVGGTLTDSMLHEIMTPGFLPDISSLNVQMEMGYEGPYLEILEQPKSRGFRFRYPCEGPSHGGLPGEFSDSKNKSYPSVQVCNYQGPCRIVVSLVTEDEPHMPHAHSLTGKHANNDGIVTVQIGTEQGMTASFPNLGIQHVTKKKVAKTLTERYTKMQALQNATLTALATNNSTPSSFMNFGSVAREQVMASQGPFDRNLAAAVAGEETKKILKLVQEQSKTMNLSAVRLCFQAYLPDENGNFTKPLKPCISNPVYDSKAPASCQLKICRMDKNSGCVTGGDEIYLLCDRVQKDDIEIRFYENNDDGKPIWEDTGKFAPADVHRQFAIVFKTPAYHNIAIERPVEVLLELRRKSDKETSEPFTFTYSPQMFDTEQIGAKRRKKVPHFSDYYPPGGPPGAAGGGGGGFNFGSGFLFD

In assay [1] the target is T2, GST-Nv-NF-kB (Cys allele) (Nematostella vectensis, UniProt E5G601 2-411).
T2 sequence: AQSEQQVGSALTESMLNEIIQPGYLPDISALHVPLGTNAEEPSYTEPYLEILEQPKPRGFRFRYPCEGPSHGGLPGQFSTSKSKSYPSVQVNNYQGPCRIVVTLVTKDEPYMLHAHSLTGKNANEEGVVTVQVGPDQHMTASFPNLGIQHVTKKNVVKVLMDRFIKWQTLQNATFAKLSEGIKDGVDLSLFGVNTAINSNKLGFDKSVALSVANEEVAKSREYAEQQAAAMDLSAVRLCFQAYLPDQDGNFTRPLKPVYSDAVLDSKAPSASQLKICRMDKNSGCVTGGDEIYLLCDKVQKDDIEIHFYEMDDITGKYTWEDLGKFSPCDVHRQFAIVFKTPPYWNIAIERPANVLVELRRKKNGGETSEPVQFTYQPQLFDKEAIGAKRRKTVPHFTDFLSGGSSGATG

The target of assay [2] is T3, GST-Nv-NF-kB (Ser allele) (Nematostella vectensis, UniProt A7UNT2 2-411).
T3 sequence: T2 sequence with Q21R, C66S, S207N, E215Q, V217A, E225K, A268E, D399E

For another assay, the target named is T4, GST-Co-NF-kB (Capsaspora owczarzaki, UniProt F1ARL5 200-546).
T4 sequence: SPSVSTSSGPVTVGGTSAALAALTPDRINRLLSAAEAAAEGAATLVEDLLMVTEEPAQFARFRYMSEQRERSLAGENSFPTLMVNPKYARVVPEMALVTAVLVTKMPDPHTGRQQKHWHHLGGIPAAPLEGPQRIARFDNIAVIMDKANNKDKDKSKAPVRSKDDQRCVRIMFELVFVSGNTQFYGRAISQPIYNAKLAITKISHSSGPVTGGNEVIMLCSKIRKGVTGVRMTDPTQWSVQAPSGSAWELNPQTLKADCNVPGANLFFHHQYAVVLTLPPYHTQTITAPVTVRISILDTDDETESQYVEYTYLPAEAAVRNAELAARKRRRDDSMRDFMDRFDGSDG

The target of another assay is T5, GST-Dm-Relish (Drosophila melanogaster, UniProt Q94527 99-473).
T5 sequence: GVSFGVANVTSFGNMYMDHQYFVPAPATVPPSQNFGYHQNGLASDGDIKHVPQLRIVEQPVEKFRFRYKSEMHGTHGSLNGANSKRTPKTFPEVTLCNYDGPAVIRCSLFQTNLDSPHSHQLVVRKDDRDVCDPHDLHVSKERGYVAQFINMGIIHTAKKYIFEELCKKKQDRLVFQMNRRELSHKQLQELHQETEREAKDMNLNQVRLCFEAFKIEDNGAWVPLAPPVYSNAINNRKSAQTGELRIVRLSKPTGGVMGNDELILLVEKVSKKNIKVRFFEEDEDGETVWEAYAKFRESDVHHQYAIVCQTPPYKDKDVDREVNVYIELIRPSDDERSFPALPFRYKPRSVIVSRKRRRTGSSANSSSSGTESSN

Another assay concerns the target T6, GST-Aq-NF-kB (Amphimedon queenslandica, UniProt A9Y5G7 2-389).
T6 sequence: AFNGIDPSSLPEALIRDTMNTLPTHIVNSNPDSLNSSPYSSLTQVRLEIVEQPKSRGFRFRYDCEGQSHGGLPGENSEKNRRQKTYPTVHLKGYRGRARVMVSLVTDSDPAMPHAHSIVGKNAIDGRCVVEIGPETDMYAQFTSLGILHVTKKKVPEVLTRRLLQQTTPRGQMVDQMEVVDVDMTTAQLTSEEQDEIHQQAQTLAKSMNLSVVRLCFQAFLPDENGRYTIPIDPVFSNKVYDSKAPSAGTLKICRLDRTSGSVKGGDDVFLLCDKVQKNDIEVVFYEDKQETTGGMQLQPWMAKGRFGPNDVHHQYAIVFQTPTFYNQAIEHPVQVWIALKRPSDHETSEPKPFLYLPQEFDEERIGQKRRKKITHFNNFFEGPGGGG

In a further assay the target is GST-Hu-p50 (Homo sapiens, UniProt P19838 7-356).

Substitutions are numbered along the chain they refer to.

Chain of GST-Hu-p50 (P19838 7-356): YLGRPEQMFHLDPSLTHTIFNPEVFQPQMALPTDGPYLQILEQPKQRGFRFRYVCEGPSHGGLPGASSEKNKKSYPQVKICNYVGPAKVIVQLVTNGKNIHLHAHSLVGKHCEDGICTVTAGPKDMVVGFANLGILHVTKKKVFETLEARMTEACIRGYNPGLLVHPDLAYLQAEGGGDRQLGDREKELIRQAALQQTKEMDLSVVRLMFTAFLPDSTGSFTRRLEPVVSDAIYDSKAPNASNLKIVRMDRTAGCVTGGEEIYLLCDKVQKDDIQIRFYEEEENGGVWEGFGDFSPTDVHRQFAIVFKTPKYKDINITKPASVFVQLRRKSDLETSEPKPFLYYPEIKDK

Take “CCGATTAACATCAAAATAACCCCTGATGTTAATCGGGTCTTGATTCGCTTGACGCTGCTG”: the binding signal was 6.69 z-score with GST-Ap-NF-kB RHD; 5.59 z-score in assay [1]; 5.3 z-score in assay [2]; 3.27 z-score in the assay with GST-Co-NF-kB; 4.93 z-score with GST-Dm-Relish; 5.19 z-score with GST-Aq-NF-kB. Besides, the binding signal in the assay with GST-Hu-p50 amounted to 5.2 z-score.

As to “CCGATTAACATCAGGATTATCCCTGATGTTAATCGGGTCTTGATTCGCTTGACGCTGCTG”, the binding signal with GST-Ap-NF-kB RHD amounted to 2.26 z-score; in assay [1], 2.9 z-score; in assay [2], 1.47 z-score; in the assay with GST-Co-NF-kB, 2.37 z-score; with GST-Aq-NF-kB, 5.15 z-score; with GST-Hu-p50, 1.73 z-score.

On to “CCGATTAACATCAGGGAAACAAATGATGTTAATCGGGTCTTGATTCGCTTGACGCTGCTG”, for which the binding signal with GST-Ap-NF-kB RHD amounted to 1.7 z-score; in assay [1], 3.05 z-score; in assay [2] it was 3.17 z-score; in the assay with GST-Co-NF-kB it was 4.61 z-score; with GST-Aq-NF-kB, 3.12 z-score; in the assay with GST-Hu-p50, 1.97 z-score.

“CCGATTAACATCAGGGGAAAGGATGATGTTAATCGGGTCTTGATTCGCTTGACGCTGCTG”: the binding signal with GST-Ap-NF-kB RHD amounted to 4.44 z-score; in assay [1] it was 5.7 z-score; in assay [2] it was 6.71 z-score; with GST-Co-NF-kB it was 4.77 z-score; with GST-Dm-Relish it was 1.2 z-score; with GST-Aq-NF-kB, 4.14 z-score. In the assay with GST-Hu-p50, this sequence returned a binding signal of 3.87 z-score.

For “CCGATTAACATCAGGGGGGATTATGATGTTAATCGGGTCTTGATTCGCTTGACGCTGCTG”, the binding signal in the assay with GST-Ap-NF-kB RHD was determined as 8.28 z-score; in assay [1], 6.89 z-score; in assay [2] it was 7.27 z-score; with GST-Co-NF-kB it was 7.08 z-score; with GST-Dm-Relish, 6.91 z-score; with GST-Aq-NF-kB, 6.21 z-score. In addition, the binding signal in the assay with GST-Hu-p50 is 6.82 z-score.

As for “CCGATTAACATCAATTGGGAAAATGATGTTAATCGGGTCTTGATTCGCTTGACGCTGCTG”, the binding signal is 1.52 z-score with GST-Ap-NF-kB RHD; 2.96 z-score in assay [1]; 4.08 z-score in assay [2]; 2.47 z-score with GST-Co-NF-kB; 1.4 z-score with GST-Aq-NF-kB; 2.04 z-score with GST-Hu-p50.

For “CCGATTAACATCAGGATTACCCATGATGTTAATCGGGTCTTGATTCGCTTGACGCTGCTG”, the binding signal is 2.92 z-score in the assay with GST-Ap-NF-kB RHD; 2.65 z-score in assay [1]; 2.12 z-score in assay [2]; 1.67 z-score in the assay with GST-Co-NF-kB; 2.52 z-score with GST-Dm-Relish; 3.19 z-score with GST-Aq-NF-kB. The same sequence had a binding signal with GST-Hu-p50 of 1.83 z-score.

For “CCGATTAACATCAAATTTCCCCATGATGTTAATCGGGTCTTGATTCGCTTGACGCTGCTG”, the binding signal with GST-Ap-NF-kB RHD stood at 7.86 z-score; in assay [1], 9.05 z-score; in assay [2] it was 10.8 z-score; in the assay with GST-Co-NF-kB, 9.42 z-score; with GST-Dm-Relish, 4.87 z-score; with GST-Aq-NF-kB, 7.31 z-score. The binding signal with GST-Hu-p50 is 6.68 z-score.

For “CCGATTAACATCAGGAAGTCCCCTGATGTTAATCGGGTCTTGATTCGCTTGACGCTGCTG”, the binding signal with GST-Ap-NF-kB RHD was 8.63 z-score; in assay [1], 8.97 z-score; in assay [2], 6.92 z-score; with GST-Co-NF-kB, 2.68 z-score; in the assay with GST-Dm-Relish it was 8.96 z-score; with GST-Aq-NF-kB it was 8.77 z-score. This sequence had a binding signal with GST-Hu-p50 of 6.94 z-score.

On to “CCGATTAACATCAGGGATATACCTGATGTTAATCGGGTCTTGATTCGCTTGACGCTGCTG”, for which the binding signal in the assay with GST-Ap-NF-kB RHD was 3.17 z-score; in assay [1], 3.3 z-score; in assay [2], 1.91 z-score; with GST-Co-NF-kB, 1.14 z-score; with GST-Dm-Relish it was 6.4 z-score; in the assay with GST-Aq-NF-kB, 5.31 z-score. The sequence also came in with a binding signal in the assay with GST-Hu-p50 of 1.99 z-score.

“CCGATTAACATCAAAGTCCCCCCTGATGTTAATCGGGTCTTGATTCGCTTGACGCTGCTG”: the binding signal with GST-Ap-NF-kB RHD was found to be 7.56 z-score; in assay [1], 6.37 z-score; in assay [2], 5.95 z-score; with GST-Co-NF-kB it was 9.05 z-score; in the assay with GST-Dm-Relish, 7.85 z-score; in the assay with GST-Aq-NF-kB, 6.3 z-score. In addition, the binding signal with GST-Hu-p50 came out at 5.64 z-score.
